# BAZ2B block – blocks human BAZ2B | Q9UIF8 | AlphaScreen BAZ2B-H3K14Ac peptide displacement | Potency, µM (titrated, usually from 114 µM), for inactives: at the highest dose activity change, negative = inhibition, usual class: inhibitors | hit rate 4.4% among 360,000 | AID 504333; also: % is scaled to controls: 0 for no effect and ±100 for the full control effect; nearly all actives have a fitted effect of over 60% in size
#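 AlphaScreen displacement: compounds (up to 110uM) incubated 30 min at room temperature with a preformed 50 nM BAZ2B/50 nM biotinylated H3K14Ac peptide complex in PBS pH 7.4 with Tween-20. Donor and acceptor beads at 10 ug/mL final added, 20 min light-protected before reading.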
# L3MBTL1 block – L3MBTL1 (human) inhibition; Q9Y468; AlphaScreen L3MBTL1–H3K9me1 peptide binding; Potency, µM (titrated, usually from 57.1 µM), for the others: top-dose activity, negative = inhibition, most hits filed as inhibitors; hit rate 0.66% among 230,000; AID 485360; also: % is scaled to controls: 0 for no effect and ±100 for the full control effect; nearly all actives have a fitted effect of over 60% in size
#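 Read-out is AlphaScreen signal from streptavidin donor and nickel chelate acceptor beads (10 ug/mL final each) bridging L3MBTL1 (50 nM) and biotinylated K9-monomethylated H3(1-15) peptide (75 nM), after 30 min compound exposure at room temperature.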
# Sfp inh – blocks B. subtilis Sfp PPTase activity; Q9F4F7; Biochemical Sfp PPTase activity, qHTS; Potency, µM, for inactives: largest response in the series, negative = inhibition, most hits filed as inhibitors; hit rate 3.5% among 310,000;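 also: the enzyme is Sfp with the accession as filed and its product quenches rhodamine fluorescence; 0% = enzyme reaction without inhibitor and -100% = no enzyme wells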
#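 Reaction rates are the 30-min fluorescence difference (ex 525, em 598 nm) in wells containing 15 nM Sfp, 5 uM rhodamine-CoA and 12.5 uM BHQ-2-YbbR at pH 7.6 with 10 mM MgCl2.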
# HP1b chromo inh – inhibitors of HP1-beta chromodomain binding to methylated histone tails | AID 540317 | Potency, µM (doses to about 114 µM), inactives show at the top dose activity change, negative = inhibition, hits mostly inhibitors | hit rate 0.56% among 390,000 | AlphaScreen HP1-beta / biotin-H3K9me3 peptide binding; also: nearly all actives have a fitted effect of over 70% in size
#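 AlphaScreen: HP1-beta (50 nM) preformed 30 min with biotin-H3(1-18)K9me3 peptide (50 nM) in PBS pH 7.4, 0.01% Tween-20. Compound added for 30 min at RT, then streptavidin donor/nickel chelate acceptor beads (10 ug/mL) for 30 min.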
# JMJD2A Tudor – JMJD2A Tudor domain (human) inhibition; O75164; AlphaScreen JMJD2A-Tudor / H3K4me3 peptide binding; Potency, µM (highest dose often 114 µM), without a hit: at the top dose activity change, negative = inhibition, actives largely listed as inhibitors; hit rate 4.4% among 390,000; AID 504339; also: % is scaled to controls: 0 for no effect and ±100 for the full control effect; nearly all actives have a fitted effect of over 50% in size
# G9a block – G9a (human) methyltransferase inhibition; AID 504332; hit rate 8.8% among 350,000; Q96KQ7; Potency, µM (doses to about 102 µM), for the others: at the highest dose activity, negative = inhibition, actives largely listed as inhibitors; G9a H3K9 monomethylation, AlphaScreen, 2 h; also: % is scaled to controls: 0 for no effect and ±100 for the full control effect; nearly all actives have a fitted effect of over 75% in size
#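 Step 1: enzyme (final 20 nM) with compound, 15 min RT. Step 2: substrate peptide 500 nM and SAM 20 uM, 2 h RT. Step 3: anti-H3K9me1 antibody and AlphaScreen beads, 10 min, then plate read.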
# * = called active by the depositor; u = inconclusive; x = no result given; [ ] = another dose, or the depositor's remark. Compounds with a hit are over-represented: about 12% of the library has one in this group of screens. Calls follow the shape of the dose curve; as a rule, active = well fitted curve in the direction sought with a large enough effect; inconclusive = small, poorly fitted or top-dose-only effect, or another doubt; inactive = no such curve, though single readings can be large; an effect the other way counts as inactive or inconclusive. Potency is read from the fitted curve at half-maximal effect.
SMILES,BAZ2B block,L3MBTL1 block,Sfp inh,HP1b chromo inh,JMJD2A Tudor,G9a block
COC(=O)c1ccc2nc(NC(=O)CN3C(=O)CCC3=O)sc2c1,56µM*,1%,28µM*,-6%,-21%[11.4 µM],-7%[2.33 µM]
Cc1n[nH]c(=S)n(/N=C/c2cccc([N+](=O)[O-])c2)c1=O,3%,11%,-12%,29%,u,-7%
CC(C)C[C@H](NC(=O)[C@H](Cc1ccccc1)NC(=O)CNC(=O)CNC(=O)[C@@H](N)Cc1ccc(O)cc1)C(=O)N[C@@H](CCCN=C(N)N)C(=O)N[C@@H](CCCN=C(N)N)C(=O)N[C@@H](CCC(N)=O)C(=O)N[C@@H](Cc1ccccc1)C(=O)N[C@@H](CCCCN)C(=O)N[C@H](C(=O)N[C@H](C(=O)N[C@H](C(=O)O)[C@@H](C)O)C(C)C)C(C)C,x,x,-16%,x,x,14%[59 µM]
Cc1ccccc1-c1noc(-c2ccccc2OCC(=O)Nc2ccccc2[N+](=O)[O-])n1,u,x,x,-11%,20µM*,14µM*
CCCCn1c(SCc2c(C)noc2C)nc2cc(S(N)(=O)=O)ccc21,0%,1%,-7%,34%,-6%,50µM*
CCOC(=O)CSc1nc2ccc(NC(=O)COc3ccccc3)cc2s1,-10%,x,x,58%,2%,-8%[59 µM]
O=C(C=C1CCN(c2ncc(C(F)(F)F)cc2Cl)CC1)NNC(=O)Nc1ccccc1,3%,2%,7%,19%,-12%,11µM*
Cc1nc(-c2ccc(NS(=O)(=O)c3ccccc3)cc2)cs1,-8%,-11%,-19%,13%,-6%,-31%
Cc1noc(-c2ccccc2OCC(=O)Nc2cccc([N+](=O)[O-])c2)n1,u,x,x,-21%,50µM*,u
CC(=O)c1cc(-c2ccccc2)n(CCC(=O)NCc2ccc(C)cc2)c1C,1%,x,x,32%,-10%,2%[59 µM]
CC(=O)OCC(=O)[C@@]12OC3(CCCC3)OC1CC1C3CCC4=CC(=O)C=C[C@@]4(C)[C@]3(F)C(O)C[C@]12C (stereo partly specified),x,x,-7%,x,x,-4%[2.33 µM]
O=C(NCc1n[nH]c(=S)n1-c1cccc(C(F)(F)F)c1)c1ccc(S(=O)(=O)N2CCCCC2)cc1,-14%,x,u,29%,-11%,8.9µM*
C=CCn1cccc(C(=O)Nc2ccc(Cl)cc2)c1=O,9%,x,6%,46%,14%,10%
CN1Cc2cccc3c2C(Cc2ccccc2S3)C1 (stereo unspecified),-8%,-10%,-7%,22%,10µM*,u
COc1cc(CCC(=O)Nc2ccc(C)c(S(=O)(=O)N(C)C)c2)cc(OC)c1OC,3%,7%,10%,38%,-3%,25%[59 µM]
COc1cc(/C=N/NC(=O)C23CC4CC(CC(C4)C2)C3)cc(Br)c1O,-38%,6%,-14%,-15%,-20%,u
COc1ccccc1CNCC(O)Cn1c2ccccc2c2ccccc21 (stereo unspecified),-33%,-17%,-74%,11%,-35%,-53%[59 µM]
O=C(CCCCCN1C(=O)CCC1=O)Nc1ncn[nH]1,50µM*,-12%,-11%,47%,50µM*,13%[12.7 µM]
CC(C)=NNC(=O)CN1C(=O)NC2NC(=O)NC21 (stereo unspecified),5%,2%,-5%,16%,-6%,79µM*
Cc1ccc(/C=C/C(=O)N2CCC(c3nc4ccccc4o3)CC2)cc1,u,x,x,21%,-6%,-36%[59 µM]
CCN(CC)C(=O)NC1CC2CCCC(C1)N2Cc1ccccc1 (stereo unspecified),5%,8%,14%,-11%,-4%[57.1 µM],2.8µM*
Cc1cc2c(n1-c1ccc(C(=O)NCCc3ccc(Cl)cc3)cc1)CCC(C)C2 (stereo unspecified),-8%,x,x,22%,-25%,-21%[59 µM]
C=CCOc1c(OC)cc(/C=N/Nc2cccc(C(=O)O)c2)c(Br)c1Br,40µM*,u,-4%,u,56µM*,10µM*
CC(C)(C)c1ccc(OCC(=O)NCC2(N3CCOCC3)CCCCC2)cc1,-17%,x,x,54%,-5%,4%[59 µM]
CN1C(=O)N(CC(=O)N2CCN(S(=O)(=O)Cc3ccccc3)CC2)C(=O)C12CCCCC2,9%,2%,x,15%,-15%,56µM*
SMILES,BAZ2B block,L3MBTL1 block,Sfp inh,HP1b chromo inh,JMJD2A Tudor,G9a block
CC(/C=N/n1c(-c2cc(C)[nH]n2)n[nH]c1=S)=C\c1ccccc1,-37%,-13%,u,7%,u,u
COc1cc(OC)c(NS(=O)(=O)c2ccc3c(c2)CCCN3C(C)=O)cc1Cl,1%,x,x,24%[57 µM],-13%,0%[59 µM]
CCOc1ccc2cc(-c3nnc(Nc4ccc(C)cc4)s3)c(=O)oc2c1,-26%,x,x,32%,-11%,-40%[59 µM]
COc1cccc(C2C(C(=O)Nc3ccccc3)=C(C)N=c3s/c(=C/c4ccc(OCC(=O)O)cc4)c(=O)n32)c1 (stereo unspecified),-13%,-9%,1%,-2%,-26%,16%[59 µM]
O=C(CC(C(=O)O)N1CCOCC1)Nc1ccc(Cl)cc1 (stereo unspecified),10%,4%,-9%,10%,45µM*,u
O=c1cc(CSc2nnnn2-c2ccccc2)[nH]c2[nH]n(-c3ccccc3)c(=O)c12,u,-25%[11.4 µM],-3%,-16%,89µM*,u
COc1ccc(/C=N/N=C2/NC(=O)C(CC(=O)O)S2)cc1OCc1ccc(Cl)cc1Cl (stereo unspecified),50µM*,u,-26%,-17%,u,79µM*
CCOc1cc(/C=N/N=C2/NC(=O)C(CC(=O)O)S2)ccc1OCc1ccccc1Cl (stereo unspecified),50µM*,x,-3%,14%,u,u
Cc1ncc(CO)c(/C=N/Nc2ccc(C(F)(F)F)cn2)c1O,20µM*,x,6%,-24%[57 µM],u,-3%
Cc1cccc(CNc2cc(-c3ccccc3CN(C)C)ncn2)c1,x,x,15%,x,x,x
N#Cc1c(SCc2ccc(Cl)cc2)sc(C(=O)c2ccccc2)c1N,-1%,15%,3%,76%,-7%,-3%
O=C(CCCCn1cnc2c(=S)nc[nH]c21)Nc1ccc(C(=O)O)cc1,x,x,x,71µM*,1.4µM*,x
COc1ccc2[nH]c(C(=O)NCCCn3ccnc3)cc2c1,-28%,x,3%,17%,-13%,50µM*
CCCCc1nn2c(=O)cc(COC(=O)c3cccc(Cl)c3)nc2s1,-2%,x,x,6%,-12%,12%[59 µM]
O=c1c2sc(-c3ccccc3)cc2nc2n1CCC2,-3%,0%,-8%,15%,-13%,0%[59 µM]
CCOc1cc2c3c(c1)C1(Nc4ccccc4S1)C(=O)N3C(C)(C)CC2C (stereo unspecified),28µM*,x,-29%,u,35µM*,u
CC[N+](CC)(CC)CC[C@](O)(c1ccccc1)C1CCCCC1,x,x,-9%,x,x,6%[21.5 µM]
CC1=NN(c2ccccc2)C(=O)/C1=C\c1cn(CCC#N)nc1-c1ccc(Cl)cc1,u,u,-6%,u,u,4.5µM*
O=C(O)c1ccccc1C(=O)Nc1nccs1,14%,8%,-7%,1%,-22%,0%[0.0925 µM]
O=C(O)c1cn[nH]c1-n1cnnn1,-1%,0%,-4%,15%,u,50µM*
COc1cccc(/C=C2\SC(=S)N(CCCC(=O)N(CCO)c3ccccc3)C2=O)c1,u,x,-6%,-23%,35µM*,u
Cc1cccc(C(=O)NC2CCN(C#N)CC2)c1,x,x,x,x,-12%,x
CN(C)c1ccc(NC(=O)Cn2cc(S(=O)(=O)Cc3ccccc3Cl)c3ccccc32)cc1,25µM*,x,x,-18%,u,5µM*

# From PubChem BioAssay
